Compound activity from PubChem.
The list is not random: actives were taken first. Their share in the collection is about 3.5%.
GDH-TPI counter-1: GDH-TPI coupled enzyme inhibition counter-screen; GDH-TPI coupled enzyme counterscreen, NADH absorbance; inhibition, % at 4.8 µM; hit rate 1.2% among 360,000; in the data active means inhibition above about 30%;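 further: 0% = DMSO wells and 100% = wells lacking the enzyme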
UGM FP inh: inhibitors of M. tuberculosis UDP-galactopyranose mutase; P9WIQ1; purified UGM, fluorescence polarization probe displacement; inhibition, % at 10 µM; hit rate 0.06% among 320,000; in the data active means inhibition above about 10%, passing the limit was not always enough
FBA Mtb inh: inhibitors of M. tuberculosis fructose-bisphosphate aldolase; P9WQA3; purified M. tuberculosis FBA, fluorescence read-out; inhibition, % at 1 µM; hit rate 2.3% among 360,000; AID 588726;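 further: 0% = vehicle and 100% = reference inhibitor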
Rv3671c protease: Rv3671c (M. tuberculosis) protease inhibition; P9WHR9; inhibition, % at 5.96 µM; hit rate 0.048% among 320,000; in the data active means inhibition above about 38%;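 further: extracellular domain of Rv3671c used as enzyme; 0% = enzyme with DMSO and 100% = no enzyme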
Target sequence (P9WHR9 whole entry, looked up, the tested form may be a part): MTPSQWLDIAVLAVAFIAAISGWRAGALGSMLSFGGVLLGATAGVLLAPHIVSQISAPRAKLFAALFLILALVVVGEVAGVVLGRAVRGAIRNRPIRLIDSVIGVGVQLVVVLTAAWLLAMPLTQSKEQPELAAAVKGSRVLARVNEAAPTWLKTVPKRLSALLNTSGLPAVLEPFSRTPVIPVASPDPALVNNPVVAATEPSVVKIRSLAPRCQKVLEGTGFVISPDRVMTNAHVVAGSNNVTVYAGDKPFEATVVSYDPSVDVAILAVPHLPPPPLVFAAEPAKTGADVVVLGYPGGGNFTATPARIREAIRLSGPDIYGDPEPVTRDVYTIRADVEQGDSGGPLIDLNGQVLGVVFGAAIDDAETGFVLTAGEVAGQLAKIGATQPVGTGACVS
FadD28 FP inh: inhibitors of Mycobacterium tuberculosis FadD28 bisubstrate binding | FadD28 bisubstrate probe binding, fluorescence polarization | inhibition, % at 12.5 µM | hit rate 0.22% among 360,000 | AID 588549; in the data active means inhibition above about 8.5%, passing the limit was not always enough
Mtb hypoxia inh: inhibitors of hypoxia-regulated fluorescent reporter in Mycobacterium tuberculosis | M. tuberculosis hypoxia-regulated fluorescent reporter, fluorescence | fluorescence inhibition, % (concentration not given with the values) | hit rate 0.1% among 300,000 | AID 1159583; in the data active means fluorescence inhibition mostly above about 23%, no sharp cut-off; inactive means mostly below about 17%
Mtb FBA confirm: Mtb FBA inhibition, confirmed | inhibition, % at 1 µM | hit rate 78% among 5,600 | shares compounds with FBA Mtb inh | purified M. tuberculosis FBA, fluorescence read-out | AID 651616;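 further: 0% = vehicle wells and 100% = reference inhibitor wells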
GDH-TPI counter-2: inhibits GDH-TPI coupling enzymes, flagging Mtb FBA hits | inhibition, % at 1 µM | shares compounds with FBA Mtb inh | hit rate 81% among 5,600 | GDH-TPI coupled enzyme counterscreen, fluorescence; in the data active means inhibition above about 10%
* = called active by the depositor; ? = inconclusive; · = no result given; + = active, no number. Unless noted, no stated cut-off is given here; in the data, active means inhibition above about 27%; inactive means the rest.

SMILES | GDH-TPI counter-1 | UGM FP inh | FBA Mtb inh | Rv3671c protease | FadD28 FP inh | Mtb hypoxia inh | Mtb FBA confirm | GDH-TPI counter-2
O=C(Nc1ccc(Cl)cc1)Nc1ccccc1C(=O)O | 2 | -3 | 54* | 6 | -2 | 10 | -1 | -3
Cc1cccc(S(=O)(=O)c2c(N)n(/N=C/c3ccccc3)c3nc4ccccc4nc23)c1 | 7 | 3 | -2 | 8 | -1 | · | · | ·
CCN(c1cccc(C)c1)S(=O)(=O)c1c(C)[nH]c(=O)[nH]c1=O | 6 | -1 | 0 | -4 | 0 | 5 | · | ·
Cc1cc(=O)oc2c3c(cc(OCC(=O)NC4CC4)c12)OC(C)(C)CC3 | 1 | 1 | 75* | 10 | -2 | · | 52* | 29*
CCCc1cc(=O)oc2cc(C)cc(OCC(=O)N3CCC(C(N)=O)CC3)c12 | 19 | 2 | 39* | 2 | -2 | · | 85* | 81*
CC(C)CC(NC(=O)c1nc[nH]c1C(=O)NC(c1ccccc1)c1ccccc1)C(=O)OCc1ccccc1 (configuration not stated) | · | · | · | · | · | 2 | · | ·
CC1=Nc2ccc(C)c3nc(C)cc(c23)N1c1ccc(C)cc1 | -7 | -1 | 30* | 4 | 3 | · | 60* | 38*
COC(=O)c1ccc2c(c1)C(C)(C)C(/C=C/c1ccc(O)cc1)=[N+]2C | -3 | -6 | 26 | -332 | -10 | 1 | · | ·
Cn1ccc2c(-c3ccc(C(F)(F)F)cc3)cc3c(c21)C1CCC3O1 (configuration not stated) | · | · | 93* | · | 0 | · | 98* | 69*
CCOc1c2ccc(C(=O)NCC34CC5CC(CC(C5)C3)C4)cc2nn1CC | 8 | -1 | 39* | -9 | 1 | 6 | 1 | 6
CCCc1cc(=O)oc2cc(OCC(=O)N3CCC(C(=O)O)(c4ccccc4)CC3)ccc12 | 22 | 0 | 76* | -4 | -2 | · | 101* | 81*
O=C(NN=Cc1cc(Br)c(O)c(Br)c1)c1ccccc1NS(=O)(=O)c1cccs1 | 48* | 1 | 79* | 6 | ? | 8 | 165* | 135*
O=C(c1ccccc1)n1c(=S)nc2ccccn21 | 30 | -2 | -5 | -9 | -1 | 10 | · | ·
O=S(=O)(Nc1nc2ccccc2nc1N1CCc2ccccc2C1)c1ccc(Cl)cc1 | 32* | 0 | 66* | -13 | -2 | · | + | +
COc1cccc(C=Nc2nc3ccccc3n2C)c1O | · | · | · | · | · | 13 | · | ·
O=C(NN=Cc1ccc(Cl)s1)C(O)c1ccccc1 (configuration not stated) | · | · | · | · | · | -3 | · | ·
COc1ccc(-c2cn3cc(C(=O)NN)ccc3n2)cc1 | 4 | 0 | 42* | -16 | -7 | 1 | 89* | 78*
c1coc(-c2ccnc3nc(-n4cccc4)nn23)c1 | 4 | 0 | 3 | 1 | -7 | 0 | · | ·
CCOc1cc(C=NNC(=O)c2ccccc2OCc2ccc(F)cc2)ccc1O | · | · | · | · | · | 5 | · | ·
COc1cc(/C=N/NC(=O)Cc2nnc(N)s2)cc(OC)c1OC | 6 | 0 | 6 | 8 | -3 | · | · | ·
COc1cccc2c(=O)c(C(=O)NCCc3ccccc3)c[nH]c12 | 10 | · | 48* | · | -3 | 19 | 63* | 45*
Cn1c(=O)c2cc(NC(=O)Cc3ccccc3F)ccc2n1C/C=C/c1ccccc1 | 9 | · | 62* | · | 0 | · | + | +
Cc1cc(=O)oc2c(C)c(OCC(=O)N3CCC(C(=O)O)CC3)ccc12 | 17 | -1 | 49* | -11 | -1 | · | 18 | 15*
CCOC(=O)CCc1c(C)c2ccc(OCC(=O)OC(C)C)cc2oc1=O | 13 | 0 | 67* | 0 | 1 | 22 | 54* | 41*
O=C1SC(SCc2ccccc2)=N/C1=C\c1ccco1 | 6 | 1 | 0 | -5 | 2 | 7 | · | ·
SMILES | GDH-TPI counter-1 | UGM FP inh | FBA Mtb inh | Rv3671c protease | FadD28 FP inh | Mtb hypoxia inh | Mtb FBA confirm | GDH-TPI counter-2
CN(c1ccccc1)S(=O)(=O)c1cccc(NC(=O)CN2C(=O)NC3(CCCCC3)C2=O)c1 | 6 | -1 | 38* | -2 | -4 | · | 88* | 52*
CN1C(=S)SC(N(O)C(=O)Nc2cccc3ccccc23)C1(C)C (configuration not stated) | -5 | 3 | 44* | 0 | -3 | · | 35* | 25*
CC1=CN2CC(O)CN=C2C=C1 (configuration not stated) | 5 | -3 | 38* | -1 | -3 | 8 | 128* | 97*
O=C(O)CCN1C(=O)c2ccc(NC(=O)Cc3ccc(Cl)cc3)cc2C1=O | 6 | 3 | 31* | -2 | -3 | 2 | 167* | 154*
CCS(=O)(=O)Nc1cccc(C2=NN(S(=O)(=O)CC)C(c3cccs3)C2)c1 (configuration not stated) | 2 | -1 | 0 | 3 | -4 | -16 | · | ·
COc1cc2c(OC)cccc2cc1C(=O)O | 11 | 1 | 65* | 4 | 0 | 9 | + | +
Cc1cc(N2CCN(C)CC2)nc2ccc(NC(=O)CCC(=O)NCCC(C)C)cc12 | 21 | ? | 33* | 1 | -1 | 17 | 5 | 5
Nc1c(C(=O)Nc2nccs2)sc2nc(-c3cccs3)cc(C(F)(F)F)c12 | 10 | 1 | 42* | -9 | -2 | 4 | 39* | 28*
O=C(Nc1cccc2ccccc12)N(CCO)C1CCS(=O)(=O)C1 (configuration not stated) | 3 | 2 | 61* | 3 | -1 | -6 | 108* | 105*
Cc1cccn2c(=O)c3cc(C(=O)NCc4ccco4)c(=N)n(CCc4ccccc4)c3nc12 | 4 | · | 53* | -15 | -3 | 4 | 90* | 81*
CCN(CC)c1ccc(-c2c(C#N)c(N)nc(OC)c2C#N)cc1 | 18 | -1 | 55* | -14 | 0 | 9 | 34* | 25*
Cn1c(=O)c2cc(NC(=S)NC3CC3)ccc2n1Cc1cccc(C(F)(F)F)c1 | 8 | · | 30* | · | 0 | · | 121* | 80*
CCOC(=O)c1c(N)n(Cc2ccco2)c2nc3ccccc3nc12 | 15 | 2 | 77* | -4 | -3 | 0 | 198* | 172*
